# Laboratory results published in PubChem BioAssay (EPA / NIEHS).
# Values joined by “and” are separate entries in the source; they are usually repeats but may differ in a detail not shown here. Identical values can stand only once. Records with an inconclusive call do not appear. Some compounds were tested as several samples or in several runs, with calls that do not always agree. Active and inactive are the calls of the source. How the source made its calls, unless noted: active means hit-call score of the fitted dose curve at least 0.9, where 1 is the maximum; inactive means score below 0.9.
# Legend:
# [1] = read-out: Plasminogen activator inhibitor-1 (PAI1), SERPINE1 (gene 5054); assay: BSK_CASM3C_PAI1: BioMAP Diversity Plus: CASM3C Assay for Plasminogen activator inhibitor-1 (PAI1) Biomarker Activity (AID 2284284); details: primary human coronary artery smooth muscle cells;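 further: PAI-1 protein level measured by ELISA 24 h after dosing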
# [2] = read-out: Monocyte Chemoattractant Protein-1 (MCP1), CCL2 (gene 6347); assay: BSK_hDFCGF_MCP1: BioMAP Diversity Plus: hDFCGF Assay for Monocyte Chemoattractant Protein-1 (MCP1) Biomarker Activity (AID 2284285); details: primary human foreskin fibroblasts
# Summary of the method: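 Human foreskin fibroblasts (hDFCGF system) were exposed to compound and secreted MCP-1 was measured by ELISA after 24 hours. Activity was fitted relative to DMSO. Cytotoxicity was checked by SRB total-protein staining in parallel cultures.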
# [3] = read-out: Intercellular Adhesion Molecule 1 (ICAM1), ICAM1 (gene 3383); assay: BSK_hDFCGF_ICAM1: BioMAP Diversity Plus: hDFCGF Assay for Intercellular Adhesion Molecule 1 (ICAM1) Biomarker Activity (AID 2284287); details: primary human foreskin fibroblasts
# Summary of the method: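 Primary human foreskin fibroblasts (hDFCGF system) dosed with chemical; ICAM-1 quantified by ELISA at 24 h relative to DMSO. Parallel SRB total-protein staining to assess overt cytotoxicity.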
# [4] = read-out: TIMP metallopeptidase inhibitor 2 (TIMP2), TIMP2 (gene 7077); assay: BSK_hDFCGF_TIMP2: BioMAP Diversity Plus: hDFCGF Assay for TIMP metallopeptidase inhibitor 2 (TIMP2) Biomarker Activity (AID 2284289); details: primary human foreskin fibroblasts
# Summary of the method: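 Primary human foreskin fibroblasts in the hDFCGF system, dosed for 24 h; TIMP-2 level measured by ELISA, fitted in the positive direction against DMSO; cytotoxicity checked in parallel by sulforhodamine B total protein staining.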
# [5] = read-out: Thrombomodulin, THBD (gene 7056); assay: BSK_LPS_Thrombomodulin: BioMAP Diversity Plus: LPS Assay for Thrombomodulin Biomarker Activity (AID 2284296); details: primary human HUVEC with PBMC
# Summary of the method: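 Human umbilical vein endothelial cells co-cultured with PBMC and stimulated with LPS; cell-surface thrombomodulin measured by ELISA 24 hours after compound. Gain or loss versus DMSO; cytotoxicity checked by SRB staining in parallel cultures.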
# [6] = IUF_NPC2c_oligodendrocyte_migration_120hr: Leibniz Research Institute for Environmental Medicine (IUF) 120-hour Neural Progenitor Cell Migration Assay for Oligodendrocyte Migration (NPC2c) (AID 2284297);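 further: O4-positive oligodendrocyte migration distance divided by radial glia migration distance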
# Summary of the method: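 Human fetal cortex-derived neural progenitor spheres (0.3 mm) were plated on poly-D-lysine/laminin in N2 differentiation medium and exposed to 7 concentrations for 120 h, with half-medium renewal at day 3. Oligodendrocyte migration distance was normalized to radial glia migration, relative to DMSO.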
# [7] = IUF_NPC2a_radial_glia_migration_120hr: Leibniz Research Institute for Environmental Medicine (IUF) 120-hour Neural Progenitor Cell Migration Assay for Radial Glia Migration (NPC2a) (AID 2284298)
# Summary of the method: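 Single 0.3 mm primary human fetal-cortex (GW 16-19) NPC spheres were plated on poly-D-lysine/laminin in N2 differentiation medium and exposed from day 0 for 120 h, half-medium refreshed day 3. Migration distance came from Hoechst nuclei-density imaging, relative to DMSO.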
# [8] = IUF_NPC2a_radial_glia_migration_72hr: Leibniz Research Institute for Environmental Medicine (IUF) 72-hour Neural Progenitor Cell Migration Assay for Radial Glia Migration (NPC2a) (AID 2284299)
# Summary of the method: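 Migration out of plated human neural progenitor spheres is scored at 72 h as the distance in um from the sphere core edge to the edge of the migration area. Values are the mean of four manual measurements per well, normalised to DMSO.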
# [9] = IUF_NPC2b_neuronal_migration_120hr: Leibniz Research Institute for Environmental Medicine (IUF) 120-hour Neural Progenitor Cell Migration Assay for Neuron Migration (NPC2b) (AID 2284300)
# Summary of the method: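 Primary human fetal cortex neural progenitor spheres (0.3 mm) plated on poly-D-lysine/laminin in N2 differentiation medium, exposed 120 h with half-medium refresh at day 3. TUBB3-stained neuron distance from sphere core, normalized to radial glia migration, versus DMSO.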
# [10] = IUF_NPC3_neuronal_differentiation_120hr: Leibniz Research Institute for Environmental Medicine (IUF) 120-hour Neuronal Differentiation Assay (NPC3) (AID 2284301)
# Summary of the method: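 Single 0.3 mm neurospheres from human fetal cortex were plated in differentiation medium containing test compound. Medium was half-replaced on day 3. After 120 h cells were fixed, immunostained and imaged, and neuronal fraction was scored against DMSO control.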
# [11] = IUF_NPC4_neurite_length_120hr: Leibniz Research Institute for Environmental Medicine (IUF) 120-hour Neuronal Morphology Assay for Neurite Length (NPC4) (AID 2284302)
# Summary of the method: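 Read-out is mean neurite length in µm of TUBB3-positive neurons, skeletonized from high-content fluorescence images after 120 h. Single 0.3 mm primary human neural progenitor spheres differentiated on poly-D-lysine/laminin under continuous compound exposure; DMSO was baseline.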
# CD69, CD69 (gene 969) = assay: BSK_LPS_CD69: BioMAP Diversity Plus: LPS Assay for CD69 Biomarker Activity (AID 2284303); details: primary human HUVEC with PBMC
# Summary of the method: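 Human umbilical vein endothelial cells co-cultured with PBMC under LPS stimulation, chemical exposure 24 h; cell-surface CD69 measured by ELISA and fitted in the positive direction versus DMSO.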
# [12] = IUF_NPC5_oligodendrocyte_differentiation_120hr: Leibniz Research Institute for Environmental Medicine (IUF) 120-hour Oligodendrocyte Differentiation Assay (NPC5) (AID 2284304; active means hit-call score of the fitted dose curve at least 0.9, where 1 is the maximum;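 further: primary human fetal neural progenitor spheres plated to migrate and differentiate; share of O4-positive cells among Hoechst nuclei found by CNN image analysis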)
# Summary of the method: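 Primary human fetal (GW 16-19) neural progenitor spheres (0.3 mm) plated on poly-D-lysine/laminin in N2 differentiation medium, exposed from day 0 for 120 h with half-medium refresh at day 3; O4-positive cells as percent of Hoechst nuclei, CNN-identified, versus DMSO.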
# [13] = IUF_NPC4_neurite_area_120hr: Leibniz Research Institute for Environmental Medicine (IUF) 120-hour Neuronal Morphology Assay for Neurite Area (NPC4) (AID 2284305; active means hit-call score of the fitted dose curve at least 0.9, where 1 is the maximum)
# Summary of the method: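 Neurite area is read out as the mean pixel area, excluding nuclei, of skeletonized TUBB3-positive neurons imaged after 120 h. Primary human neural progenitor spheres differentiated on poly-D-lysine/laminin with compound present from day 0. Activity was referenced to DMSO controls.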
# [14] = IUF_NPC2-5_cytotoxicity_72hr: Cytotoxicity Assessment at 72 hours in the Leibniz Research Institute for Environmental Medicine (IUF) Neural Progenitor Cell Migration and Differentiation Assay for Cytotoxicity (NPC2-5) (AID 2284306; active means hit-call score of the fitted dose curve at least 0.9, where 1 is the maximum;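 further: LDH release into supernatant measured by resorufin fluorescence marking membrane damage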)
# Summary of the method: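 Membrane integrity loss was scored from fluorescence (RFU) of resorufin generated by LDH in culture supernatant, 72 h after dosing. Differentiating human progenitor spheres received seven serial compound concentrations alongside a solvent control.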
# [15] = IUF_NPC2-5_cytotoxicity_120hr: Cytotoxicity Assessment at 120 hours in the Leibniz Research Institute for Environmental Medicine (IUF) Neural Progenitor Cell Migration and Differentiation Assay (NPC2-5) (AID 2284307; active means hit-call score of the fitted dose curve at least 0.9, where 1 is the maximum;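 further: LDH released into supernatant as membrane damage marker via resorufin fluorescence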)
# Summary of the method: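 Human fetal neural progenitor spheres (0.3 mm, GW 16-19 cortex) were plated on poly-D-lysine/laminin in N2 differentiation medium and exposed for 120 h, with half-medium refresh at day 3. LDH release into supernatant was read by resorufin fluorescence.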
# [16] = IUF_NPC2-5_cell_number_120hr: Cell Number Assessment at 120 hours in the Leibniz Research Institute for Environmental Medicine (IUF) Neural Progenitor Cell Migration and Differentiation Assay (NPC2-5) (AID 2284308);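 further: count of Hoechst-stained nuclei in migration zone around plated human neural progenitor spheres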
# Summary of the method: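 Primary human fetal neural progenitor spheres (GW 16-19, 0.3 mm) plated on poly-D-lysine/laminin in N2 differentiation medium, exposed from day 0 for 120 h with half-medium refresh at day 3; Hoechst-positive nuclei counted in migration area versus DMSO control.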
# [17] = IUF_NPC2-5_viability_120hr: Viability Assessment at 120 hours in the Leibniz Research Institute for Environmental Medicine (IUF) Neural Progenitor Cell Migration and Differentiation Assay (NPC2-5) (AID 2284312)
# Summary of the method: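 Alamar blue resorufin fluorescence read after 5 days of differentiation, with compound present from day 0 and replenished at day 3. Primary hNPC spheres on laminin-coated plates, 37C; seven concentrations plus solvent control, fitted against DMSO.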
# [18] = CCTE_Mundy_HCI_iCellGluta_NOG_NeuriteLength: CCTE's Neurite Outgrowth Assay in iCellGluta cells for Neurite Length, Mundy Lab (AID 2284318; active means hit-call score of the fitted dose curve at least 0.9, where 1 is the maximum)
# Summary of the method: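 Automated high-content imaging of betaIII-tubulin (Alexa Fluor-488) and Hoechst-stained cells gave neurite length, normalized to the DMSO baseline.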
# [19] = IUF_NPC1_cytotoxicity_72hr: Cytotoxicity Assessment at 72 hours in the Leibniz Research Institute for Environmental Medicine (IUF) Neural Progenitor Cell Proliferation Assay (NPC1) (AID 2284332; active means hit-call score of the fitted dose curve at least 0.9, where 1 is the maximum;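 further: rising LDH signal means more cytotoxicity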)
# Summary of the method: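 hNPC spheres (fetal brain, gestational week 16-19) grown under proliferative EGF/FGF conditions, pH 7.2-7.6, were treated continuously for 72 h. Cytotoxicity came from LDH-coupled resazurin fluorescence in each well's supernatant.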
# [20] = CCTE_Mundy_HCI_iCellGluta_NOG_NeuronCount: CCTE's Neurite Outgrowth Assay in iCellGluta cells for Neuron Count, Mundy Lab (AID 2284340; active means hit-call score of the fitted dose curve at least 0.9, where 1 is the maximum;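 further: cells fixed about 48 h after compound addition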)
# Summary of the method: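 Neuron count read by automated high-content imaging of Hoechst 33342 and betaIII-tubulin/Alexa Fluor-488 labelling in human iPSC glutamatergic neurons. Activity fitted relative to DMSO.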
# [21] = CCTE_Mundy_HCI_iCellGluta_NOG_NeuriteCount: CCTE's Neurite Outgrowth Assay in iCellGluta cells for Neurite Count, Mundy Lab (AID 2284342; active means hit-call score of the fitted dose curve at least 0.9, where 1 is the maximum;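 further: chemical exposure about 48 hours starting 2 hours after plating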)
compound,measurement,setting,value
[Cd+2].[Cl-].[Cl-],AC50,[1],10.9 µM (active) and 13.8 µM (active)
same,AC50,[2],4.82 µM (active) and 1.76 µM (active)
same,AC50,[3],9.72 µM (active) and 13.9 µM (active)
same,AC50,[4],3.97 µM (active) and 2.93 µM (active)
same,outcome,[5],inactive
same,AC50,[6],15.1 µM (active)
same,AC50,[7],8.38 µM (active)
same,AC50,[8],8.95 µM (active)
same,AC50,[9],17.7 µM (active)
same,AC50,[10],0.00342 µM (active)
same,AC50,[11],7.58 µM (active)
same,AC50,"CD69, CD69 (gene 969)",7.19 µM (active)
same,outcome,"CD69, CD69 (gene 969)",inactive
same,AC50,[12],17.5 µM (active)
same,AC50,[13],15.6 µM (active)
same,AC50,[14],13.5 µM (active)
same,AC50,[15],11.2 µM (active)
same,AC50,[16],4.7 µM (active)
same,AC50,[17],6.4 µM (active)
same,AC50,[18],10.8 µM (active)
same,outcome,[19],inactive
same,AC50,[20],15 µM (active)
same,AC50,[21],11.4 µM (active)
